Measurements taken from PubChem BioAssay AID1259312 (Keith Lab, Institute of Cancer Science, University of …, 2017).
Hit rate of the full screen: of about 4,500 compounds, about 200 (4.4%) were called active.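 The calls were made as follows: active = cell survival measured by absorbance rises more than 2.5-fold over infected cells without compound; inactive = the rest.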 The sample as a whole holds a higher share of actives than the screen did.

Assay: survival after telomere uncapping, modulators, primary screen, cell-based (AID 1259312);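 also: virus expresses mutant telomerase RNA that uncaps telomeres and kills cells; compound added 2 days after infection so exposure lasts 3 days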
Settings: HCT116 + Ad-hTR-mut, MTT, 5 d; at 10 µM, active compounds read high

Compound	fold change
O=[N+]([O-])c1ccc(N2CCNCC2)c2cccnc12	-1.29 (inactive)
C#CCSc1nc2ccccc2c(=O)n1-c1ccccc1	-2.72 (inactive)
O=[N+]([O-])c1ccc(NCCO)c2cccnc12	-1.59 (inactive)
COc1cc2c(cc1O)CCNC2C (stereo not given)	4.6 (active)
N#Cc1c(/N=C/c2c(O)n(Cc3ccco3)c(=O)[nH]c2=O)sc2c1CCCC2	inactive
N/N=C(\N)c1nonc1N	3.99 (active)
Nc1nonc1[N+](=O)[O-]	1.03 (inactive)
Nc1nonc1-c1nn[nH]n1	-1.38 (inactive)
CCC1CN2CCC1CC2C(O)c1ccnc2ccc(OC)cc12 (stereo not given)	1.15 (inactive)
O=c1[nH]c(=O)n(Cc2ccco2)c(O)c1C=NCc1cccs1	inactive
C[C@]12CC[C@H](O)C[C@@H]1CC[C@@H]1[C@@H]2CC[C@]2(C)C(=O)CC[C@@H]12	1.18 (inactive)
NC1(Cc2ccc(Cl)cc2)CC1	-2.29 (inactive)
CCc1cc(CC)c(C=C(C#N)C#N)c(CC)c1	1.07 (inactive)
Cc1cc(C)[n+]2cc(Br)ccc2n1	1.21 (inactive)
CN1CCN(c2ccc([N+](=O)[O-])c(N3CCN(C)CC3)c2)CC1	-1.49 (inactive)
COC(=O)Nc1nc2ccccc2[nH]1	-8.68 (inactive)
CC1CN(c2ccc([N+](=O)[O-])c(N3CCOCC3)c2)CCN1 (stereo not given)	-1.03 (inactive)
CC1CN(c2ccc([N+](=O)[O-])c3cccnc23)CC(C)N1 (stereo not given)	3.89 (active)
CC(=O)OC1CCC2(C)C3CCC4(C)C(CC[C@]4(OC(C)=O)C(C)OC(C)=O)C3CC[C@H]2C1 (stereo not given in full)	3.25 (active)
COc1cc2c(cc1OC)C(C)NCC2 (stereo not given)	1.05 (inactive)
CCNCCNc1ccc([N+](=O)[O-])c2cccnc12	-2.62 (inactive)
O=[N+]([O-])c1ccc(NCCO)c2ncccc12	2.89 (active)
CN1CCN(c2ccc([N+](=O)[O-])c3cccnc23)CC1	-1.27 (inactive)

Compound	fold change
N#CC1=C(N)Oc2c(c(=O)oc3ccccc23)C1c1cccc2ccccc12 (stereo not given)	-1.29 (inactive)
CN1CCN(c2ccc([N+](=O)[O-])cc2Cl)CC1	-1.02 (inactive)
CC1(C)C(C(=O)Nc2cc(Br)c(Br)c(Br)c2)C1(C)C	-1.03 (inactive)
N#CC(C#N)=Cc1c2ccccc2cc2ccccc12	3.81 (active)
O=C(CCl)Nc1ccccn1	-1.43 (inactive)
COc1cc2c(cc1OC)C13CCN4CC5=CCOC6CC(=O)N2C1C6C5CC43 (stereo not given)	3.18 (active)
Cc1cc(C)c(C)c(C=C(C#N)C#N)c1C	1.51 (inactive)
CCOC(=O)c1c(NC(=O)C2C(C)(C)C2(C)C)sc2c1CCC2	-1.33 (inactive)
O=C1C[C@@H]2OCC=C3CN4CC[C@]56c7ccccc7N1[C@H]5[C@H]2[C@H]3C[C@H]46	-1.27 (inactive)
Clc1ccc2c(N3CCNCC3)ccnc2c1	-2.13 (inactive)
O=[N+]([O-])c1ccc(Cl)c2nonc12	-8.7 (inactive)
COc1ccc(CC2NCCc3cc(OC)c(OC)cc32)cc1OC (stereo not given)	-2.4 (inactive)
CC1CN(c2ccc([N+](=O)[O-])cc2[N+](=O)[O-])CCN1 (stereo not given)	2.15 (inactive)
CCCCc1ccc(C=C(C#N)C#N)s1	-1.17 (inactive)
COCc1c(C)cc(C)c(C=C(C#N)C#N)c1C	-1.04 (inactive)
CCc1nnc(NC(=O)CCl)s1	1.66 (inactive)
O=C(CCl)NCc1ccco1	1.2 (inactive)
COC(=O)C(N)CCCN=C(N)N[N+](=O)[O-] (stereo not given)	-1.4 (inactive)
CC1CN(c2ccccc2[N+](=O)[O-])CCN1 (stereo not given)	1.8 (inactive)
C[C@]12CC[C@H]3[C@@H](CC[C@]4(O)C[C@@H](O)CC[C@]34C=O)[C@@]1(O)CC[C@@H]2C1=CC(=O)OC1	-23.3 (inactive)
O=[N+]([O-])c1ccc(N2CCOCC2)cc1Cl	4.62 (active)
CCNc1nc(Cl)nc(NCC)n1	2.5 (active)
